Test results: PubChem BioAssay AID1159580 (chemical genetic matrix, 2015)
Where “and” joins values, the source holds several entries; their conditions need not be identical. Equal values may be shown once. Screen size: about 5,500 compounds; about 2,000 (36%) were called active. Inconclusive results (about 18%) are left out. Cut-off read from the data, not from the text of the source: active = normalized growth mostly below about 0.91 (no sharp cut-off); inconclusive = no clear call, values can overlap the other calls; inactive = mostly above about 0.92. The list shows a part of the results.

Experiment: chemical genetic growth profiling, strain panel (AID 1159580);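 note: tested at 20 µM; growth read once vehicle control cultures reached saturation at 30 °C; 1 = growth at the plate median or of vehicle wells; lower values mean less growth of the strain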
Conditions: S. cerevisiae deletion strains, growth OD

Measured: normalized growth

c1ccc(N=Nc2ccccc2)cc1
inactive: locus YAL021C, strain ccr4, stronger effect = lower value 1.02 | locus YAL026C, strain drs2, stronger effect = lower value 0.998 | locus YAL030W, strain snc1, stronger effect = lower value 0.985 | locus YBL061C, strain skt5, stronger effect = lower value 0.991 | locus YBR009C, strain hhf1, stronger effect = lower value 0.985 | locus YBR021W, strain FUR4, stronger effect = lower value 1.01 | locus YBR023C, strain chs3, stronger effect = lower value 0.99 | locus YBR171W, strain sec66, stronger effect = lower value 0.975 | locus YBR229C, strain ROT2, stronger effect = lower value 1 | locus YBR231C, strain swc5, stronger effect = lower value 0.984 | locus YBR279W, strain paf1, stronger effect = lower value 0.985 | locus YCL011C, strain gbp2, stronger effect = lower value 0.992 | locus YCL016C, strain dcc1, stronger effect = lower value 0.982 | locus YCL029C, strain bik1, stronger effect = lower value 1.03 | locus YCL061C, strain MRC1, stronger effect = lower value 0.993 | locus YCL069W, strain vba3, stronger effect = lower value 0.988 | locus YCR088W, strain abp1, stronger effect = lower value 0.991 | locus YDL005C, strain med2, stronger effect = lower value 0.977 | locus YDL035C, strain GPR1, stronger effect = lower value 0.981 | locus YDL040C, strain nat1, stronger effect = lower value 0.985 | locus YDL074C, strain BRE1, stronger effect = lower value 0.942 | locus YDL101C, strain DUN1, stronger effect = lower value 0.979 | locus YDL134C, strain PPH21, stronger effect = lower value 0.968 | locus YDL185W, strain tfp1, stronger effect = lower value 1.01 | locus YDL192W, strain arf1, stronger effect = lower value 1.03 | locus YDR001C, strain nth1, stronger effect = lower value 0.987 | locus YDR069C, strain doa4, stronger effect = lower value 0.995 | locus YDR101C, strain arx1, stronger effect = lower value 1.02 | locus YDR137W, strain rgp1, stronger effect = lower value 0.911 | locus YDR150W, strain NUM1, stronger effect = lower value 1 | locus YDR159W, strain sac3, stronger effect = lower value 1.01 | locus YDR162C, strain NBP2, stronger effect = lower value 1.01 | locus YDR195W, strain ref2 0.994 | locus YDR297W, strain sur2, stronger effect = lower value 0.987 | locus YDR318W, strain mcm21, stronger effect = lower value 1.02 | locus YDR334W, strain swr1, stronger effect = lower value 0.989 | locus YDR335W, strain msn5, stronger effect = lower value 0.972 | locus YDR388W, stronger effect = lower value 1.03 | locus YDR392W, strain spt3, stronger effect = lower value 0.992 | locus YDR502C, strain sam2, stronger effect = lower value 1.02 | locus YEL003W, strain gim4, stronger effect = lower value 0.996 | locus YEL037C, strain rad23, stronger effect = lower value 0.988 | locus YEL061C, strain CIN8 (second series), stronger effect = lower value 0.976 | locus YEL061C, strain CIN8, stronger effect = lower value 1 | locus YER015W, strain faa2, stronger effect = lower value 0.996 | locus YER016W, strain bim1, stronger effect = lower value 0.992 | locus YER110C, stronger effect = lower value 1.03 | locus YER111C, strain swi4, stronger effect = lower value 0.987 | locus YER155C, strain BEM2 (second series), stronger effect = lower value 0.906 | locus YER155C, strain BEM2, stronger effect = lower value 1.01 | locus YER167W, strain BCK2, stronger effect = lower value 0.998 | locus YFR010W, strain ubp6, stronger effect = lower value 0.99 | locus YGL078C, strain dbp3, stronger effect = lower value 1.02 | locus YGL086W, strain mad1, stronger effect = lower value 1.01 | locus YGL167C, strain pmr1, stronger effect = lower value 0.992 | locus YGL173C, strain kem1, stronger effect = lower value 0.993 | locus YGL227W, strain vid30, stronger effect = lower value 0.992 | locus YGL240W, strain doc1, stronger effect = lower value 0.975 | locus YGL248W, strain PDE1, stronger effect = lower value 0.982 | locus YGL253W, strain hxk2, stronger effect = lower value 0.996 | locus YGR078C, strain PAC10, stronger effect = lower value 0.939 | locus YGR135W, strain pre9, stronger effect = lower value 1.02 | locus YGR229C, strain SMI1, stronger effect = lower value 0.966 | locus YGR252W, strain gcn5, stronger effect = lower value 0.999 | locus YHR013C, strain ard1, stronger effect = lower value 1.07 | locus YHR027C, strain rpn1, stronger effect = lower value 0.987 | locus YHR030C, strain SLT2, stronger effect = lower value 1.01 and 0.972 | locus YHR079C, strain IRE1 (second series), stronger effect = lower value 1.02 | locus YHR079C, strain IRE1, stronger effect = lower value 0.967 | locus YHR094C, strain hxt1, stronger effect = lower value 1.03 | locus YHR129C, strain ARP1, stronger effect = lower value 1 | locus YHR142W, strain chs7, stronger effect = lower value 1.01 | locus YHR200W, strain rpn10, stronger effect = lower value 1.03 | locus YIL066C, strain RNR3, stronger effect = lower value 0.986 | locus YIL073C, strain SPO22, stronger effect = lower value 1.08 | locus YIL125W, strain kgd1, stronger effect = lower value 1.01 | locus YIR030C, strain dcg1, stronger effect = lower value 1.04 | locus YJL092W, strain hpr5, stronger effect = lower value 0.976 | locus YJL095W, strain BCK1 (second series), stronger effect = lower value 0.979 | locus YJL095W, strain BCK1, stronger effect = lower value 0.983 and 0.961 | locus YJL115W, strain asf1, stronger effect = lower value 0.989 | locus YJL129C, strain trk1, stronger effect = lower value 0.969 | locus YJL134W, strain LCB3, stronger effect = lower value 1.01 | locus YJL154C, strain vps35, stronger effect = lower value 0.984 | locus YJL164C, strain tpk1, stronger effect = lower value 0.996 | locus YJL166W, strain qcr8, stronger effect = lower value 0.976 | locus YJL168C, strain set2, stronger effect = lower value 1.02 | locus YJL187C, strain SWE1 (second series), stronger effect = lower value 0.971 | locus YJR043C, strain POL32, stronger effect = lower value 0.996
